Source: PubChem BioAssay (EPA / NIEHS)
Active and inactive are the calls of the source. Rule for the calls: active = hit-call score of the fitted dose curve at least 0.9, where 1 is the maximum; inactive = score below 0.9.

Each molecule was assayed on Signal transducer and activator of transcription 3 (Homo sapiens) (UniProt P40763) (assay: LTEA_HepaRG_STAT3: Life Technologies and Expression Analysis (LTEA) Assay for Signal transducer and activator of transcription (STAT3) using HepaRG (AID 2283529)). Conditions: mRNA level, 48 h; actives raise or lower the signal.
Experimental: LTEA_HepaRG is a cell based, multiplexed-readout assay that uses HepaRG, a human liver cell line, with measurements taken at 48 hours after chemical dosing on a 96-well plate.LTEA_HepaRG_STAT3 is one of 102 assay component(s) measured in the LTEA HepaRG cell culture assay. It is a marker of Cell proliferation, survival, death.Data from the assay component LTEA_HepaRG_STAT3 was analyzed into 1 endpoint. This assay endpoint, LTEA_HepaRG_STAT3, was analyzed with bidirectional fitting relative to DMSO as the negative control and baseline of activity. Using a type of inducible reporter, measures of mRNA induction for gain or loss-of-signal activity can be used to understand regulation of transcription factor activity. To generalize the intended target to other relatable targets, this assay endpoint is annotated to the dna binding intended target family, where the subfamily is stat protein.
A total of 1060 chemcials from the ToxCast library were tested in eight-point concentration-response experiments. Cell culture and cytotoxicity assays were conducted at Thermo Fisher Scientific's Custom Services facility (Madison, WI). A single lot of human HepaRG cells (Thermo Fisher Scientific, Frederick, MD) was used for the cell culture experiments. 96-well format collagen type I coated plates of human HepaRG cells were prepared using established methods. Briefly, cryopreserved HepaRG cells were thawed, plated at a density of approximately 100,000 cells/well in HepaRG Thaw, Plate, and General Purpose media (HPRG770, Thermo Fisher Scientific), and incubated for 48 hours. 0.5% DMSO was selected as vehicle control to balance the requisite need of DMSO in HepaRG cultures to maintain differentiation (for example, baseline metabolism, proportions of hepatocytes vs. cholangiocytes), while enabling further hepatic receptor pathway activation (for example, PXR and CAR) in response to chemical exposure. 48 hours after plating, the culture medium was replaced with HepaRG Serum-Free Incudtion Media. Cells were exposed to each test chemical in duplicate and maintained in CO2 incubators for another 48 hours. Chemical plates were thawed to room temperature and 200x concentrations of treatment groups were prepared. 8-point conentration-reponse curves were made with the highest exposure at 100 uM, followed by half-log dilutions, all in 0.5% DMSO. Each test plate contained variouse controls, induction positive controls (1mM phenobarbital), cytotoxicity positive controls ([…] aflatoxin B1), vehicle controls (0.5% DMSO), and total lysis controls (0.5% DMSO). Cell morphology images were taken using an Essen IncuCyte FLR automated microscope, with six 96-well plates imaged in about 24 minutes. Images were captured and exported and JPEG files. Spent culture media was transfered to black-well plates for the LDH assay, and remaining media was sorted at -80 C for later use. Cells were treated with RLT buffer and frozen until shipped for gene expression analysis. Total RNA was isolated from the cell suspension in 75 uL of Buffer RLT (Qiagen, Germantown, MD 20874) by Quintiles/Expression Analysis (Durham, NC) using a custom isolation procedure. Total RNA from each plate well was transferred to a preamplification plate. Fluidigm's 96.96 Dynamic ArrayTM (Fluidigm, Amsterdam, the Netherlands) technology was used for gene expression analyses by quantitative reverse transcription polymerase chain reaction (qRT-PCR, performed by Quintiles/Expression Analysis, Durham, NC)89. Standard TaqManTM Assays (Applied Biosystems/ThermoFisher Scientific, Foster City, CA) were used to assess the expression of 93 genes selected based on their selectivity and sensitivity to important hepatic receptors known to be modulated by environmental chemicals; importance in human hepatocyte functionality; and hepatotoxicity. […]

Signal transducer and activator of transcription 3 (Homo sapiens), sequence (P40763 whole entry, looked up): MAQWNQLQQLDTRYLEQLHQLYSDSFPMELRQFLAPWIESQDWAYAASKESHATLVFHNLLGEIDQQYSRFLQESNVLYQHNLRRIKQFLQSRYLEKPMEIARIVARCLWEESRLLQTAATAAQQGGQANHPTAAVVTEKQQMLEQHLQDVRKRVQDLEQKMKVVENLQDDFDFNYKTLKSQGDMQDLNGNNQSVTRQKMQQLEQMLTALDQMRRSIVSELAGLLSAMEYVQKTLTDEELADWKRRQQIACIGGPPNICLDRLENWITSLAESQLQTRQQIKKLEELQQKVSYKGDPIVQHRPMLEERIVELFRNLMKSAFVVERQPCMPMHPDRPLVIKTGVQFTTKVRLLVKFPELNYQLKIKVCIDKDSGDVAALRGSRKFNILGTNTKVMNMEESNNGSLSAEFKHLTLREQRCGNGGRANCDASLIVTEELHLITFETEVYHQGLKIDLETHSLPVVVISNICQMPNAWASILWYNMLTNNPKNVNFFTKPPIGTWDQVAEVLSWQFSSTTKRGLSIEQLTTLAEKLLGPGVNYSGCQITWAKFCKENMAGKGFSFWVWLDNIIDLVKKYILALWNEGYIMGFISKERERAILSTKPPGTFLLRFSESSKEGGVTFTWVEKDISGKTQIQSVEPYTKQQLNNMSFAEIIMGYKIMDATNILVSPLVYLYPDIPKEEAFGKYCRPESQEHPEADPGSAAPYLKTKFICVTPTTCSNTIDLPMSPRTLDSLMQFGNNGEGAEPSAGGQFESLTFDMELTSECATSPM

| SMILES | outcome | AC50 |
| --- | --- | --- |
| Cc1ccc([N+](=O)[O-])cc1 | inactive | – |
| O=C(Oc1ccc(Br)cc1)N1CCN2CCC1CC2 | inactive | – |
| CC(C)(C)OOC(C)(C)CCC(C)(C)OOC(C)(C)C | inactive | – |
| c1ccc2c(c1)-c1cccc3cccc-2c13 | inactive | – |
| O=Cc1ccco1 | inactive | – |
| CC(C)(C)C(O)(CCc1ccc(Cl)cc1)Cn1cncn1 (stereo not given) | inactive | – |
| ClC1=C(Cl)C2(Cl)C3C(Cl)C=CC3C1(Cl)C2(Cl)Cl (stereo not given) | inactive | – |
| OCCOCCO | inactive | – |
| CN(C)c1ccccc1 | inactive | – |
| Nc1ccc([N+](=O)[O-])cc1 | inactive | – |
| [Cl-].[Cl-].[Hg+2] | inactive | – |
| ClC1=C(Cl)[C@]2(Cl)[C@H]3[C@H]([C@@H]4C=C[C@H]3C4)[C@@]1(Cl)C2(Cl)Cl | inactive | – |
| Nc1ccc(Cc2ccc(N)cc2)cc1 | inactive | – |
| CN(C)[C@@H]1C(=O)C(C(N)=O)=C(O)[C@@]2(O)C(=O)C3=C(O)c4c(O)cccc4[C@@](C)(O)[C@H]3C[C@@H]12 | inactive | – |
| Clc1ccc(Cl)c(Cl)c1 | inactive | – |
| CN(C)c1ccc(C(=O)c2ccc(N(C)C)cc2)cc1 | inactive | – |
| CCCCOC(=O)c1ccccc1C(=O)OCc1ccccc1 | inactive | – |
| CS(=O)(=O)NC(=O)c1cc(Oc2ccc(C(F)(F)F)cc2Cl)ccc1[N+](=O)[O-] | inactive | – |
| COC(=O)c1ccccc1N | inactive | – |
| [O-][Cl+]O | inactive | – |

| SMILES | outcome | AC50 |
| --- | --- | --- |
| Oc1ccc2ccc3cccc4ccc1c2c34 | inactive | – |
| Clc1ccc(C(c2ccc(Cl)cc2)C(Cl)Cl)cc1 | inactive | – |
| CCC12COCN1COC2 | inactive | – |
| ClCCOCCCl | inactive | – |
| Clc1ccc(C(c2ccc(Cl)cc2)C(Cl)(Cl)Cl)cc1 | inactive | – |
| CC(C)(C)OOC(=O)c1ccccc1 | inactive | – |
| Cc1ccc(N)c(N)c1 | inactive | – |
| C=CCc1ccc2c(c1)OCO2 | inactive | – |
| CCCCCCCCOC(=O)c1ccc(C(=O)OCCCCCCCC)c(C(=O)OCCCCCCCC)c1 | inactive | – |
| O=C(N[C@H](c1ccccc1)[C@@H]1CN2CCC1CC2)c1c(Cl)ccc(C(F)(F)F)c1Cl | – | 83.3 µM (active) |
| N#CC(Br)(Br)C(N)=O | inactive | – |
| CCCCCOC(=O)c1ccccc1C(=O)OCCCCC | inactive | – |
| CCN(CC)CCO | inactive | – |
| O=[N+]([O-])C(Br)(CO)CO | inactive | – |
| CC(C)COC(=O)c1ccccc1C(=O)OCC(C)C | inactive | – |
| CCCSC(=O)N(CCC)CCC | inactive | – |
| c1ccc2c(c1)oc1ccccc12 | inactive | – |
| COP(=S)(OC)SCN1C(=O)c2ccccc2C1=O | inactive | – |
| CCCCCCCCCCCCCN1CC(C)OC(C)C1 (stereo not given) | inactive | – |
| CCC[CH2][Sn]([Cl])([CH2]CCC)[CH2]CCC | – | 15.3 µM (active) |
